This note sets out measurements from the supplement of paper PMC11732987, “Enantioselective OTUD7B fragment discovery through chemoproteomics screening and high-throughput optimisation” (Communications Chemistry, 2025).

What all share (experiment): log2 ratio of Biotin-Ahx-Ub-VS probe labelling (fragment/DMSO); higher = less target engagement (more negative = stronger competition), active = hit call of the paper (q ≤ 0.05, log2 ratio ≤ -1)
Conditions in all cases: compound concentration: 200 uM; treatment time: 3 h

In one test the target is T1, ALG13 (UniProt Q9NP73).
T1 sequence (whole entry): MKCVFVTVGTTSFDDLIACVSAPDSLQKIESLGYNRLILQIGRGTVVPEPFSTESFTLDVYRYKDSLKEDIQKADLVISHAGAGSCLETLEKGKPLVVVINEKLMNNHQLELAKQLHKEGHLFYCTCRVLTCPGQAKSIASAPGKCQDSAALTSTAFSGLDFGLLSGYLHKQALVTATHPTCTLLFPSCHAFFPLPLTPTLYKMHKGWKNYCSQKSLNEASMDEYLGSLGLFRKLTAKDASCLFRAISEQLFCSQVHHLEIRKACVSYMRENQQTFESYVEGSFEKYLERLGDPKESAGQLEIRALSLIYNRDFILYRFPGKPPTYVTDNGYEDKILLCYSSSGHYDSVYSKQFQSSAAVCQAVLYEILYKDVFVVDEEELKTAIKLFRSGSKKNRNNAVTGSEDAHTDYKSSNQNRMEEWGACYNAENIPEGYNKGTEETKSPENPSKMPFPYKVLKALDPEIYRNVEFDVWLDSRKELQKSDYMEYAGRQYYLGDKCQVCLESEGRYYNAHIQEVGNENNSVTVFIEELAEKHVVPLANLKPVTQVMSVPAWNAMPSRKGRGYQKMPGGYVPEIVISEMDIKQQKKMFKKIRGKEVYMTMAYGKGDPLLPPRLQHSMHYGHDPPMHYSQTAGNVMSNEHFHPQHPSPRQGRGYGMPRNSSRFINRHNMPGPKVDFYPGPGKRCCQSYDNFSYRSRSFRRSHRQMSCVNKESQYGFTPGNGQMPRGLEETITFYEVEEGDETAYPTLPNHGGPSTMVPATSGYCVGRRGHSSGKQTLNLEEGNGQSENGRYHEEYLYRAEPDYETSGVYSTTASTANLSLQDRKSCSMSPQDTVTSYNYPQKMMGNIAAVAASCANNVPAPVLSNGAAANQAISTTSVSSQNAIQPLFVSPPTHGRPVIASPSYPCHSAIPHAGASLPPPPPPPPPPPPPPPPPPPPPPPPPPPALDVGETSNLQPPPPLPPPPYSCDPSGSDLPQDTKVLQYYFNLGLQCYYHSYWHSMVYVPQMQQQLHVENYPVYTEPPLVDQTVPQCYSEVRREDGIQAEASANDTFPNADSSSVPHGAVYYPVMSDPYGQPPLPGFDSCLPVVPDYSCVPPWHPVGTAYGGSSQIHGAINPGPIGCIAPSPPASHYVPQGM
In outline: (§1)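 Fragment (200 µM) or vehicle was incubated for 3 h with triplicate HEK293T lysate samples of 495 µg, which were then treated with Biotin-Ahx-Ub-VS at 0.5 µM final for 1 h. Labelled DUBs were enriched on NeutrAvidin, digested with LysC and trypsin, and analysed by diaPASEF LC-MS/MS. Values are average log2 fragment/vehicle ratios from an unpaired t-test on global-median-normalised Spectronaut label-free quantities, using proteins with ≥2 unique peptides.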

A further test concerns the target ATXN3 (UniProt P54252). In outline: as §1
The target in another test is T2, BAP1 (UniProt Q92560).
T2 sequence (whole entry): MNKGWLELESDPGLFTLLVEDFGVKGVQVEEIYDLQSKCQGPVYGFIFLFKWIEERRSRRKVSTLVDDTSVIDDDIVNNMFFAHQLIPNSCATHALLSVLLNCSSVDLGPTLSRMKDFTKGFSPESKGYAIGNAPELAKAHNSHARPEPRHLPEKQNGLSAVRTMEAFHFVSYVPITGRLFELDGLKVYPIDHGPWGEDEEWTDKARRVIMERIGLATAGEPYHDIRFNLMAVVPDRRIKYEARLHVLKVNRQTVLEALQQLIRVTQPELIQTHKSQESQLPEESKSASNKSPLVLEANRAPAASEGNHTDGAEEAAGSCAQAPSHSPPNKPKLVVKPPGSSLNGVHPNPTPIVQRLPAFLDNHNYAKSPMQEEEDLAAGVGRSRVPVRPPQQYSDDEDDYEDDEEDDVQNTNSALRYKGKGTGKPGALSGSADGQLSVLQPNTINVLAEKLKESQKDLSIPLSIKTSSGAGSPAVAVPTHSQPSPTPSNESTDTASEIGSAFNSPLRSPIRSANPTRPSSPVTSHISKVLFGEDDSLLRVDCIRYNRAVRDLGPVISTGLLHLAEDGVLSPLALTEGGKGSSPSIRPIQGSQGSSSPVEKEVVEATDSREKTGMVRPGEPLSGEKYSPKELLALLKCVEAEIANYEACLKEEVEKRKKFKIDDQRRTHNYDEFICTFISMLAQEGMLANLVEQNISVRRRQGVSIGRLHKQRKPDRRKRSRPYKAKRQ
In outline:
as §1

For the next test, the target named is EIF3F (UniProt O00303). In outline: as §1
EIF3F, sequence (O00303 whole entry): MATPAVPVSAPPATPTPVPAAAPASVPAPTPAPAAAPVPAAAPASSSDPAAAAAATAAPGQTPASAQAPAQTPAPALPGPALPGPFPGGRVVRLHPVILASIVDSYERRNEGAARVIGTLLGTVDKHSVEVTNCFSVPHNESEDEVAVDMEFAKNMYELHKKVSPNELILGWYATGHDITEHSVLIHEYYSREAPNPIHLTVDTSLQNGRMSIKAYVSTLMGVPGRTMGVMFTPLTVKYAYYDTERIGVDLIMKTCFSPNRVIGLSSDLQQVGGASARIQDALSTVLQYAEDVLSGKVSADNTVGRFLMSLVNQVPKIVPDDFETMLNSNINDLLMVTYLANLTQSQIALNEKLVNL
In another test the target is EIF3H (UniProt O15372). A digest of the protocol: as §1
EIF3H, sequence (O15372 whole entry): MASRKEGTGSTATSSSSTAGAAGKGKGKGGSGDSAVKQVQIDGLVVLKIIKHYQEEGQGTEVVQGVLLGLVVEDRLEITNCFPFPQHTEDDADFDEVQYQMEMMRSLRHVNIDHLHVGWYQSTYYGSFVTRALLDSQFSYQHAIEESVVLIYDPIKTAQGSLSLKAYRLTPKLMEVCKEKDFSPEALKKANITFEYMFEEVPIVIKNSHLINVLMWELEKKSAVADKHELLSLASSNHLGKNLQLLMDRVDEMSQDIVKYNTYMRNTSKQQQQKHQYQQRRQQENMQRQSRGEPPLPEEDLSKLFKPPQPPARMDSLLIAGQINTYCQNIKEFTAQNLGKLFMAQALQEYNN
Another test deals with T3, FAM105A (UniProt Q9NUU6).
T3 sequence (whole entry): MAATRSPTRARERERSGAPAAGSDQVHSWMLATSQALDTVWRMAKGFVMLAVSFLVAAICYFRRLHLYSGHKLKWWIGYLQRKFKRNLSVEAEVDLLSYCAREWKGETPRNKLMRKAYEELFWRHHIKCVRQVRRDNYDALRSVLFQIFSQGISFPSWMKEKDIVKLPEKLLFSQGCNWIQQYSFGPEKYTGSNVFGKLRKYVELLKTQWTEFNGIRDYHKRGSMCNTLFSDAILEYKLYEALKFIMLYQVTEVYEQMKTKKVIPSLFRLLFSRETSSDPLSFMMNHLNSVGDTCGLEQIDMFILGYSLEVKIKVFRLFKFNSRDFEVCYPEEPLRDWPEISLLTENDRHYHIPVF
A digest of the protocol:
as §1

A further test concerns the target OTUB1 (UniProt Q96FW1). In outline: as §1
In a further test the target is T4, OTUD4 (UniProt Q01804).
T4 sequence (whole entry): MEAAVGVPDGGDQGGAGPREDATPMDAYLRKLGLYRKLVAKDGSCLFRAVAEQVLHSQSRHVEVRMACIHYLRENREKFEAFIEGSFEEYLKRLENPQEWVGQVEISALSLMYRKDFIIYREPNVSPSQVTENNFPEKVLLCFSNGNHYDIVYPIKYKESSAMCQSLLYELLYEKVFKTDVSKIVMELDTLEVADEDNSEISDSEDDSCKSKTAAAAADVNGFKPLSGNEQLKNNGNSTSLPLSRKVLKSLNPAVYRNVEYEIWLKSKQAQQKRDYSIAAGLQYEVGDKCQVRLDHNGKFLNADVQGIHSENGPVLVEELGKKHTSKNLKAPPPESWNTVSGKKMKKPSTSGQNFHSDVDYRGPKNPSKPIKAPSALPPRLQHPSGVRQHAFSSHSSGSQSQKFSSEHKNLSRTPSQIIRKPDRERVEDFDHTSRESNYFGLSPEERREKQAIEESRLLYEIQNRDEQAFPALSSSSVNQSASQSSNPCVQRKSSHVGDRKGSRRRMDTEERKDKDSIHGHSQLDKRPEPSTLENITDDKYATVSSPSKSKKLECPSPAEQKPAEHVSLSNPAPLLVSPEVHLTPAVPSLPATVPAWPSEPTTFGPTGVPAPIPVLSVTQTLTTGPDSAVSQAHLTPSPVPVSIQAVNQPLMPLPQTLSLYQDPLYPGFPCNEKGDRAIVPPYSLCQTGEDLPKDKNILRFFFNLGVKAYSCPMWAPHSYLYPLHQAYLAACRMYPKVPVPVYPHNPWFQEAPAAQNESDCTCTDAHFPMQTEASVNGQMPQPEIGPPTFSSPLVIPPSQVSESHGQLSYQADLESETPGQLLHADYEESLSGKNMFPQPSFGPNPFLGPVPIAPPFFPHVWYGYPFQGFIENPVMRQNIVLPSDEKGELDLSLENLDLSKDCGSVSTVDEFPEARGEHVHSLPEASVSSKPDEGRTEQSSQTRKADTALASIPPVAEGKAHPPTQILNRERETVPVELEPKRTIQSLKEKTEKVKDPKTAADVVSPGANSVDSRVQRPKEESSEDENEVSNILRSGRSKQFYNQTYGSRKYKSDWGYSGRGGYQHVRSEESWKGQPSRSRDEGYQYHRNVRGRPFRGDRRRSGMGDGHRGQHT
A digest of the protocol:
as §1

A further test has as its target T5, OTUD5 (UniProt Q96G74).
T5 sequence (whole entry): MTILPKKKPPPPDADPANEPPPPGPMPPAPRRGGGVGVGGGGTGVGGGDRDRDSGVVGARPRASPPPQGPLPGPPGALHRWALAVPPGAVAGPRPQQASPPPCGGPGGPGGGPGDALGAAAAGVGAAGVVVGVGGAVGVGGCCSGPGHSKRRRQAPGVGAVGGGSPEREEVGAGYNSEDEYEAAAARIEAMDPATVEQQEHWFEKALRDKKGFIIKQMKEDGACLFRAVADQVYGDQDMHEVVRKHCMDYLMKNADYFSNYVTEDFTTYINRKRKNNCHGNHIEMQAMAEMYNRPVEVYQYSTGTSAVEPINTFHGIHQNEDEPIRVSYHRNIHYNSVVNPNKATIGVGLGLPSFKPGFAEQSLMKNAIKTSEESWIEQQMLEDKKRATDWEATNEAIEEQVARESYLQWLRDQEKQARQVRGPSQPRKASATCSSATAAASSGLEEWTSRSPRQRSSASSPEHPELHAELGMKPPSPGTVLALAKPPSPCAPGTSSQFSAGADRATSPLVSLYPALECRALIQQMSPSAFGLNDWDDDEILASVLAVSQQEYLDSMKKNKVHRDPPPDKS
In outline:
as §1

A number with no mark means an inactive call.

ATXN3, sequence (P54252 whole entry): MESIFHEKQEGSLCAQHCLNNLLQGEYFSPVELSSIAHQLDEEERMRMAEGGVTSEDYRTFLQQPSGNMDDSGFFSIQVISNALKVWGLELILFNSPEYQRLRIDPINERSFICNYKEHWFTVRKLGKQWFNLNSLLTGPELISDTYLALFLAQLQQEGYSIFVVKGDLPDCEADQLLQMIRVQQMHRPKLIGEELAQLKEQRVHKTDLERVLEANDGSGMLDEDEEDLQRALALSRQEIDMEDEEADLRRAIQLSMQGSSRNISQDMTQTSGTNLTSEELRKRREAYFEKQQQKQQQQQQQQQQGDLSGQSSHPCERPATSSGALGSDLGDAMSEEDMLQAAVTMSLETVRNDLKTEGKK
OTUB1, sequence (Q96FW1 whole entry): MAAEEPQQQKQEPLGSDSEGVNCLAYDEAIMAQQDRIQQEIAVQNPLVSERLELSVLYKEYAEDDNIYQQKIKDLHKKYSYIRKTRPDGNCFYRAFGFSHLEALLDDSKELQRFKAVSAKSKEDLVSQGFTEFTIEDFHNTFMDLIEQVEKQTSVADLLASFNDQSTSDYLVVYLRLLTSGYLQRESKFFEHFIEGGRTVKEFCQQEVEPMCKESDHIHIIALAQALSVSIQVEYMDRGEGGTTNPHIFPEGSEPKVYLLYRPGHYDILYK

Consider `Cc1nc(CN2CCCN(C(=O)CCl)CC2)no1.Cl`, for which the “log2 ratio of Biotin-Ahx-Ub-VS probe labelling” value (shortened to “log2 ratio”) is -0.458 in the test with ALG13; 0.224 in the test with ATXN3; 0.234 in the test with BAP1; -0.233 with EIF3F; 0.122 with EIF3H; -0.14 in the test with FAM105A. Besides, the entries for the “log2 ratio” value with OTUB1, in the test with OTUD4 and in the test with OTUD5 were 0.0104, 0.243 and -0.0201, respectively.

With `O=C(CCl)NCc1ccc(N2CCOCC2)c(F)c1`, the “log2 ratio” value is -0.435 with ALG13; -0.0444 in the test with ATXN3; -2.54 (active) in the test with BAP1; -0.139 in the test with EIF3F; -0.335 with EIF3H; 0.388 with FAM105A. In addition, the “log2 ratio” value was -0.0261 in the test with OTUB1, -0.0414 with OTUD4 and 0.0267 with OTUD5.

Turning to `O=C(CCl)N1CCC(O)(Cc2ccc(F)cc2)C1` (stereo not drawn), the “log2 ratio” value with ALG13 is -0.581; with ATXN3, -0.456; in the test with BAP1, -0.845; with EIF3F it was -0.133; in the test with EIF3H, -0.189; with FAM105A, -0.0755. Further, the “log2 ratio” value with OTUB1 is -0.0952; in the test with OTUD4, -0.135; with OTUD5, -0.233.

Take `Cc1ccc(N(CCC#N)C(=O)CCl)cc1C`: the “log2 ratio” value in the test with ALG13 was -0.389; with ATXN3, -0.353; in the test with BAP1 it was -0.735; with EIF3F, -0.396; in the test with EIF3H, 0.219; with FAM105A it was -0.314. Also, the results for the “log2 ratio” value with OTUB1, with OTUD4 and in the test with OTUD5 were -0.139, -1.93 (active) and -0.661, respectively.

In the case of `O=C(CCl)N1CCCCC12CCOCC2`, the “log2 ratio” value in the test with ALG13 is 0.112; with ATXN3, -0.355; with BAP1, -1.05 (active); with EIF3F, -0.323; with EIF3H it was -0.162; with FAM105A, 0.208. The “log2 ratio” value with OTUB1 was -0.126; with OTUD4, -0.484; in the test with OTUD5, -0.461.

On to `CNC(=O)C1(NC(=O)CCl)CCCCC1`, for which the “log2 ratio” value with ALG13 is -1.06; in the test with ATXN3, -0.161; with BAP1, -1.12 (active); with EIF3F it was -0.192; in the test with EIF3H, 0.0858; with FAM105A it was -0.00491. In addition, the “log2 ratio” value was 0.0146 with OTUB1, -0.439 in the test with OTUD4 and -0.0782 with OTUD5.

For the compound `COc1ccc(C2CCCN2C(=O)CCl)c(OC)c1` (stereo not drawn), the “log2 ratio” value with ALG13 was -0.266; with ATXN3 it was -0.54; with BAP1, -3.55 (active); with EIF3F, -0.23; with EIF3H it was -0.25; with FAM105A, 0.0093. Further, the “log2 ratio” value was 0.0641 in the test with OTUB1, 0.0731 with OTUD4 and -0.185 in the test with OTUD5.
